Screening data as filed in PubChem.
The list is not random: actives were taken first. Their share in the collection is about 2.6%.
PAFAH1B3 inh: blocks human PAF acetylhydrolase 1B catalytic subunit 3; inhibition, % at 3.39 µM; Q15102; recombinant PAFAH1B3, FP-rhodamine probe, fluorescence polarization; AID 492972; hit rate 0.28% among 340,000;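 active = inhibition above the screen-wide average of all tested compounds plus 3 SD, cut at about 25% in these data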;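 note: 0% = enzyme with DMSO only and 100% = wells lacking PAFAH1B3 protein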
PKA-R1A activ: activates the PKA-R1A holoenzyme complex; P00514+P68181; PKA-R1A dissociation, Cy5-IP20 fluorescence polarization; scaled: DMSO 0%, 113 µM cGMP 100%; activation, % at 11.4 µM; hit rate 0.083% among 340,000; AID 504707;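 active = percent activation above the mean of all tested compounds plus 3 SD, cut at about 19% in these data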;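 note: higher means more PKAc released from R1A so a rise in polarization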
PAFAH2 inh: PAFAH2 (human) inhibition; Q99487; recombinant PAFAH2, FP-rhodamine activity probe, fluorescence polarization; inhibition, % at 3.39 µM; hit rate 0.99% among 340,000; AID 492956;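 active = inhibition above the mean over all tested compounds plus 3 SD, cut at about 30% in these data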;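 note: inhibitors block probe labeling of enzyme so polarization drops; 0% = enzyme with DMSO and 100% = wells lacking PAFAH2 protein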
PKA-R2B activ: PKA-R2B complex activation; P22694+P31323; PKA-R2B holoenzyme dissociation, Cy5-IP20 fluorescence polarization; R2B truncated from residue 108, S112A mutant; 0% DMSO only, 100% 113 µM cGMP; activation, % at 11.4 µM; hit rate 0.079% among 340,000;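 active = activation above a cutoff set at the mean over all compounds plus 3 SD, cut at about 18% in these data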;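 note: higher means more holoenzyme dissociation and a rise in polarization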
Target sequence (P31323 whole entry, looked up, other chains not shown, the tested form may be a part): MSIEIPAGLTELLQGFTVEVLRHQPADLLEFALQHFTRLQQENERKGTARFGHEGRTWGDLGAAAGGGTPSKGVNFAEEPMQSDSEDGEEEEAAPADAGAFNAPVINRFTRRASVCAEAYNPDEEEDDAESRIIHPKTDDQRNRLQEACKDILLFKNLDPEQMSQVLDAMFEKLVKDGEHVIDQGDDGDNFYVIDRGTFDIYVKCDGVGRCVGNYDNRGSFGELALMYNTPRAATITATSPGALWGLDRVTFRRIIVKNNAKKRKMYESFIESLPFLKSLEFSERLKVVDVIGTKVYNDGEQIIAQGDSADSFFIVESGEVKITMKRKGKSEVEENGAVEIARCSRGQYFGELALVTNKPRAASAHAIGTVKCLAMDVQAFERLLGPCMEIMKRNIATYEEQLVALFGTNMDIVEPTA
pPAFAH FP inh: inhibitors of human plasma PAF acetylhydrolase (pPAFAH). Q13093. recombinant pPAFAH, FP-rhodamine probe fluorescence polarization. inhibition, % at 3.39 µM. hit rate 1.5% among 330,000;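 active = inhibition above the mean inhibition across the screen plus 3 SD, cut at about 25% in these data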;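 note: inhibitors block binding of the rhodamine activity-based probe so polarization drops; 0% = enzyme with DMSO and 100% = wells lacking pPAFAH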
PAFAH1B2 FP inh: blocks human PAF acetylhydrolase 1b catalytic subunit 2; recombinant PAFAH1B2, FP-rhodamine activity probe, fluorescence polarization; inhibition, % at 3.39 µM; hit rate 1.2% among 340,000;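 active = inhibition above the mean of all tested compounds plus 3 SD, cut at about 24% in these data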;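 note: 0% = enzyme with DMSO and 100% = wells lacking PAFAH1B2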
Target sequence (P68402 whole entry, looked up): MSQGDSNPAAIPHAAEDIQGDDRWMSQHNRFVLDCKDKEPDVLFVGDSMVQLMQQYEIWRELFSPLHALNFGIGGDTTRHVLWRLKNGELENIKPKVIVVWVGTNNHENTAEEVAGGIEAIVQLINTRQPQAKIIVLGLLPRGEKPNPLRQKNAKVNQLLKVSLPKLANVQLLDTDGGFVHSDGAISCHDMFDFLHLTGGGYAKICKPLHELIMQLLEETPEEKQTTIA
Active calls of the source: *.

Screening Cc1cc(C)cc(C(=O)OCC(=O)NCc2ccco2)c1 returned PAFAH1B3 inh 6.0, PKA-R1A activ 6.8, PAFAH2 inh 19.7, PKA-R2B activ 0.9, pPAFAH FP inh 10.9 and PAFAH1B2 FP inh 5.3.
For Cc1ccc(C2CC(c3ccc(F)cc3)Nc3nc(N)nn32)cc1 (stereo not drawn) the results were PAFAH1B3 inh 4.5, PKA-R1A activ -9.0, PAFAH2 inh 5.8, PKA-R2B activ -9.6, pPAFAH FP inh -2.7 and PAFAH1B2 FP inh 6.0.
CCCC(=O)Nc1sc(-c2ccccc2)c(-c2ccccc2)c1C(=O)O was read as PAFAH1B3 inh -0.8, PKA-R1A activ -4.2, PAFAH2 inh 5.1, PKA-R2B activ -1.8, pPAFAH FP inh 6.2 and PAFAH1B2 FP inh 42.4*.
`CCOC(=O)C1CCN(S(=O)(=O)c2ccc3c(ccn3C)c2)CC1` gave PAFAH1B3 inh 7.5, PKA-R1A activ -2.6, PAFAH2 inh 3.6, PKA-R2B activ 4.8, pPAFAH FP inh 1.4 and PAFAH1B2 FP inh 3.1.
`C/C(=C1/SC(N2CC(C)OC(C)C2)=NC1=O)c1ccccc1` (stereo not drawn) gave PAFAH1B3 inh 5.7, PKA-R1A activ -2.1, PAFAH2 inh -1.4, PKA-R2B activ -1.4, pPAFAH FP inh 28.3* and PAFAH1B2 FP inh 8.0.
For CCN(Cc1ccccc1)c1ccc(/C=N/N=C(N)N)cc1 the results were PAFAH1B3 inh 7.4, PKA-R1A activ -0.5, PAFAH2 inh 5.3, PKA-R2B activ -0.9, pPAFAH FP inh 7.0 and PAFAH1B2 FP inh 25.0*.
Screening O=C1C(Cl)=C(N2CCN(c3ccccc3[N+](=O)[O-])CC2)C(=O)c2ccccc21 returned PAFAH1B3 inh 48.6*, PKA-R1A activ -7.5, PAFAH2 inh 40.0*, PKA-R2B activ -10.0, pPAFAH FP inh 16.2 and PAFAH1B2 FP inh 28.3*.
For Cc1nc(N2CCCCC2)sc1C(=O)c1ccc(SCCO)c([N+](=O)[O-])c1 the results were PAFAH1B3 inh 5.6, PKA-R1A activ -7.6, PAFAH2 inh 1.4, PKA-R2B activ -6.0, pPAFAH FP inh 27.2* and PAFAH1B2 FP inh 1.9.
For CC1CCN(S(=O)(=O)c2cccc(C(N)=O)c2)CC1 the results were PAFAH1B3 inh 0.2, PKA-R1A activ 2.3, PAFAH2 inh 2.5, PKA-R2B activ -0.1, pPAFAH FP inh -0.8 and PAFAH1B2 FP inh 25.9*.
For O=C(O)c1ccc(Cl)c2c1C1C=CCC1C(c1ccccn1)N2 (stereo not drawn) the results were pPAFAH FP inh 58.2*.
For CCCn1c(SCC(N)=O)nc2c(c1=O)C1(CCCC1)Cc1ccccc1-2 the results were PAFAH1B3 inh 4.2, PKA-R1A activ 3.0, PAFAH2 inh -7.7, PKA-R2B activ -3.4, pPAFAH FP inh 8.3 and PAFAH1B2 FP inh 24.1.
For Cc1ccc(C(=O)CCC(=O)OCC(=O)Nc2ccccc2SCC#N)cc1 the results were PAFAH1B3 inh 11.3, PKA-R1A activ -2.9, PAFAH2 inh 0.2, PKA-R2B activ -5.9, pPAFAH FP inh 26.5* and PAFAH1B2 FP inh -0.4.
CC(C)(C)NC(=O)NC(=O)COC(=O)c1cccc(NS(=O)(=O)c2ccc(F)c(F)c2)c1 was read as PAFAH1B3 inh 0.4, PKA-R1A activ 2.6, PAFAH2 inh 11.4, PKA-R2B activ 2.7, pPAFAH FP inh 12.2 and PAFAH1B2 FP inh 0.2.
CCN(CC)S(=O)(=O)c1ccc(O)c(C(=O)OCC(=O)N2CCCc3ccccc32)c1 was read as PKA-R1A activ -12.6 and PKA-R2B activ -2.6.
`Cc1ccc(CCNC(=O)Cc2ccc(NC3=NC4CS(=O)(=O)CC4S3)cc2)cc1` (stereo not drawn) gave PAFAH1B3 inh 2.6, PKA-R1A activ -11.2, PAFAH2 inh -4.8, PKA-R2B activ -10.2, pPAFAH FP inh 5.5 and PAFAH1B2 FP inh 9.3.
For O=S(=O)(Nc1ccc(Cc2ccncc2)cc1)c1ccc(Cl)c(Cl)c1 the results were PAFAH1B3 inh 5.6, PKA-R1A activ -7.3, PAFAH2 inh -0.1, PKA-R2B activ -10.6, pPAFAH FP inh 24.6* and PAFAH1B2 FP inh 8.5.
`O=C(NC(=S)N1CCN(c2ccc(C(F)(F)F)cc2[N+](=O)[O-])CC1)c1cccs1` gave PAFAH1B3 inh -2.6, PKA-R1A activ -7.2, PAFAH2 inh 4.2, PKA-R2B activ -2.1, pPAFAH FP inh 33.8* and PAFAH1B2 FP inh 1.7.
`C=CCN(Cc1cccs1)C(=O)COc1ccc2c(c1)OCO2` gave PAFAH1B3 inh 7.8, PKA-R1A activ 11.5, PAFAH2 inh 7.4, PKA-R2B activ -5.3, pPAFAH FP inh 6.9 and PAFAH1B2 FP inh 7.5.
For Cc1cc(C)n2c(SCC(O)=C(C#N)c3nc4ccccc4[nH]3)nnc2n1 the results were PAFAH1B3 inh 3.4, PKA-R1A activ -19.7, PAFAH2 inh 3.3, PKA-R2B activ -7.6 and PAFAH1B2 FP inh 2.2.
Screening O=C(CSc1nnc(CNC(=O)c2cccs2)o1)Nc1cccc(F)c1 returned PAFAH1B3 inh 4.0, PKA-R1A activ -6.2, PAFAH2 inh 1.9, PKA-R2B activ -4.3, pPAFAH FP inh 0.0 and PAFAH1B2 FP inh 7.3.
Screening CC[C@H](C)/C=C(C)/C=C/C(=O)Cc1cc(O)c(C)c(O)c1C=O returned PAFAH1B3 inh -3.0, PKA-R1A activ -13.9, PAFAH2 inh -1.6, PKA-R2B activ 1.9, pPAFAH FP inh 32.1* and PAFAH1B2 FP inh -1.9.
CC(NC(=O)c1nn(C)c2c1CS(=O)(=O)c1ccccc1-2)c1ccccc1 (stereo not drawn) was read as PAFAH1B3 inh 4.1, PKA-R1A activ -3.3, PAFAH2 inh 0.9, PKA-R2B activ -7.5, pPAFAH FP inh 1.4 and PAFAH1B2 FP inh 5.1.
`O=[N+]([O-])c1cc(-c2cnc3ccccc3n2)ccc1Oc1ccc(F)cc1` gave PAFAH1B3 inh 6.0, PKA-R1A activ -4.2, PAFAH2 inh -11.9, PKA-R2B activ 3.6, pPAFAH FP inh 11.2 and PAFAH1B2 FP inh 57.8*.
For COc1ccc(/C=N/NC(=O)c2cc3c(OC)ccc(OC)c3[nH]2)cc1O the results were PAFAH1B3 inh 21.8, PKA-R1A activ -4.5, PAFAH2 inh 5.0, PKA-R2B activ 9.0, pPAFAH FP inh 24.5 and PAFAH1B2 FP inh 29.4*.
Screening CCCCn1c(N)c(N(CC(C)C)C(=O)CN2C(=O)NC3(CCC(C(C)(C)CC)CC3)C2=O)c(=O)[nH]c1=O (stereo not drawn) returned PAFAH1B3 inh 6.7, PKA-R1A activ 5.2, PAFAH2 inh -0.5, PKA-R2B activ 0.4 and PAFAH1B2 FP inh 31.3*.
`Cc1ccccc1CSc1nc2c(c(=O)[nH]1)CCCC2` gave pPAFAH FP inh 50.5*.
`CCN(CC)C(=O)c1nc(-c2cccc3ccccc23)no1` gave PKA-R1A activ -0.1 and PKA-R2B activ -11.4.
CC1CCCC(NC(=O)CNC(=O)c2cccs2)C1C (stereo not drawn) was read as PAFAH1B3 inh 9.6, PKA-R1A activ -8.6, PAFAH2 inh -1.7, PKA-R2B activ 2.7, pPAFAH FP inh -0.3 and PAFAH1B2 FP inh -1.0.
